Activity calls are given as the source filed them. How the source made its calls: active means hit-call score of the fitted dose curve at least 0.9, where 1 is the maximum; inactive means score below 0.9.
Assays:
Conditions in all cases: mRNA level, 48 h; actives raise or lower the signal
[1] = read-out: Cyclin D1 (CCND1), CCND1 (gene 595); assay: LTEA_HepaRG_CCND1: Life Technologies and Expression Analysis (LTEA) Assay for Cyclin D1 (CCND1) using HepaRG (AID 2283451);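 on AC50: TaqMan qRT-PCR transcript level normalised to ACTB GAPDH and POLR2A housekeeping genes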
Summary of the method: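 Differentiated HepaRG cells exposed 48 h in serum-free induction medium to eight half-log concentrations from 100 uM top, 0.5% DMSO, duplicates. CCND1 mRNA measured by Fluidigm TaqMan qRT-PCR, normalised to ACTB, GAPDH, POLR2A; bidirectional fit.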

[2] = read-out: flavin-containing dimethylaniline monooxygenases 3 (FMO3), FMO3 (gene 2328); assay: LTEA_HepaRG_FMO3: Life Technologies and Expression Analysis (LTEA) Assay for flavin-containing dimethylaniline monooxygenases 3 (FMO3) using HepaRG (AID 2283453);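 on AC50: FMO3 transcript by TaqMan qRT-PCR normalized to ACTB GAPDH and POLR2A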
Summary of the method: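 Eight-point concentration-response in serum-free HepaRG cultures (top 100 uM, 0.5% DMSO, 48 h). Read-out: FMO3 mRNA level normalized to three endogenous control genes, fitted bidirectionally versus vehicle.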

[3] = read-out: Cytochrome P450 (CYP1A1), CYP1A1 (gene 1543); assay: LTEA_HepaRG_CYP1A1: Life Technologies and Expression Analysis (LTEA) Assay for Cytochrome P450 (CYP1A1) using HepaRG (AID 2283454)
Summary of the method: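 Differentiated human HepaRG cells, after 48 h plating, exposed in duplicate for 48 h in serum-free induction medium to 8 half-log concentrations up to 100 uM in 0.5% DMSO. CYP1A1 mRNA by qRT-PCR, normalized to ACTB/GAPDH/POLR2A; bidirectional fit versus DMSO.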

[4] = read-out: CFLAR gene, CFLAR (gene 8837); assay: LTEA_HepaRG_CFLAR: Life Technologies and Expression Analysis (LTEA) Assay for CFLAR gene using HepaRG (AID 2283455)
Summary of the method: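 Gain- or loss-of-signal changes in CFLAR transcript were fitted bidirectionally relative to 0.5% DMSO. Cells (HepaRG, duplicate wells) were dosed for 48 h across eight half-log concentrations topping at 100 uM; quantitation by TaqMan qRT-PCR.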

[5] = read-out: Forkhead box O1 (FOXO1), FOXO1 (gene 2308); assay: LTEA_HepaRG_FOXO1: Life Technologies and Expression Analysis (LTEA) Assay for Forkhead box O1 (FOXO1) using HepaRG (AID 2283456)
Summary of the method: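 Using one lot of HepaRG hepatic cells kept in 0.5% DMSO, the team applied test chemicals in duplicate, half-log dilutions from 100 uM, for 48 h. Expression, normalised to ACTB/GAPDH/POLR2A, was compared with vehicle in either direction.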

[6] = read-out: ABC Transporter (ABCB1), ABCB1 (gene 5243); assay: LTEA_HepaRG_ABCB1: Life Technologies and Expression Analysis (LTEA) Assay for ABC Transporter (ABCB1) using HepaRG (AID 2283460)
Summary of the method: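 Human liver HepaRG line treated 48 h with up to 100 uM compound (eight half-log points, 0.5% DMSO); ABCB1 mRNA change fitted bidirectionally against DMSO controls.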

[7] = read-out: growth arrest and DNA damage 45 (GADD45B), GADD45B (gene 4616); assay: LTEA_HepaRG_GADD45B: Life Technologies and Expression Analysis (LTEA) Assay for growth arrest and DNA damage 45 (GADD45B) using HepaRG (AID 2283461)
Summary of the method: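 Differentiated human HepaRG cells in serum-free induction medium exposed 48 h in duplicate to eight concentrations, top 100 uM, half-log steps, 0.5% DMSO. GADD45B mRNA by TaqMan qRT-PCR, normalized to ACTB, GAPDH, POLR2A; bidirectional fit versus DMSO.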

[8] = read-out: ABC Transporter (ABCC3), ABCC3 (gene 8714); assay: LTEA_HepaRG_ABCC3: Life Technologies and Expression Analysis (LTEA) Assay for ABC Transporter (ABCC3) using HepaRG (AID 2283462)
Summary of the method: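 Differentiated human HepaRG cells exposed 48 h in serum-free induction medium, 0.5% DMSO vehicle, 8-point half-log series to 100 uM in duplicate. ABCC3 mRNA by qRT-PCR, normalised to ACTB, GAPDH, POLR2A; bidirectional fit vs DMSO.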

[9] = read-out: ABC Transporter (ABCB11), ABCB11 (gene 8647); assay: LTEA_HepaRG_ABCB11: Life Technologies and Expression Analysis (LTEA) Assay for ABC Transporter (ABCB11) using HepaRG (AID 2283463)
Summary of the method: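 Using HepaRG cultures held in 0.5% DMSO, chemicals were tested at half-log dilutions from 100 uM for 48 h. Induction or suppression of ABCB11 mRNA, normalized to ACTB, GAPDH and POLR2A, was fitted bidirectionally against vehicle.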

[10] = read-out: ABC Transporter (ABCC2), ABCC2 (gene 1244); assay: LTEA_HepaRG_ABCC2: Life Technologies and Expression Analysis (LTEA) Assay for ABC Transporter (ABCC2) using HepaRG (AID 2283464)
Summary of the method: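 Differentiated HepaRG cells in serum-free induction medium exposed 48 h to eight half-log concentrations up to 100 uM, 0.5% DMSO, in duplicate. ABCC2 mRNA measured by qRT-PCR (TaqMan, Fluidigm), normalized to ACTB, GAPDH and POLR2A. Fitted in both directions against DMSO.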

[11] = read-out: Broad substrate specificity ATP-binding cassette transporter ABCG2 (Homo sapiens) (UniProt Q9UNQ0); assay: LTEA_HepaRG_ABCG2: Life Technologies and Expression Analysis (LTEA) Assay for ABC Transporter (ABCG2) using HepaRG (AID 2283465)
Summary of the method: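 Gene expression of ABCG2 in HepaRG liver cells is quantified by qRT-PCR following 48 h exposure across an eight-point series topping at 100 uM. Values come from bidirectional fitting relative to DMSO vehicle.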

[12] = read-out: ATP-citrate lyase (ACLY), ACLY (gene 47); assay: LTEA_HepaRG_ACLY: Life Technologies and Expression Analysis (LTEA) Assay for ATP-citrate lyase (ACLY) using HepaRG (AID 2283466)
Summary of the method: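 ACLY expression changes in human HepaRG liver cells are quantified by qRT-PCR after 48 h exposure to test chemicals (maximum 100 uM, half-log steps). Values are fitted in both directions relative to 0.5% DMSO vehicle.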

[13] = read-out: Peroxisomal acyl-coenzyme A oxidase 1 (ACOX1) gene, ACOX1 (gene 51); assay: LTEA_HepaRG_ACOX1: Life Technologies and Expression Analysis (LTEA) Assay for Peroxisomal acyl-coenzyme A oxidase 1 (ACOX1) gene using HepaRG (AID 2283467)
Summary of the method: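 Human HepaRG hepatic cultures, 48 h treatment with test chemicals up to 100 uM. ACOX1 expression read by qRT-PCR relative to 0.5% DMSO vehicle.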

[14] = read-out: Alkaline Phosphatase, Placental (ALPP) gene, ALPP (gene 250); assay: LTEA_HepaRG_ALPP: Life Technologies and Expression Analysis (LTEA) Assay for Alkaline Phosphatase, Placental (ALPP) gene using HepaRG (AID 2283468)
Summary of the method: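 HepaRG cells plated 48 h, then exposed in duplicate for 48 h in serum-free induction medium to 8-point half-log series from 100 uM in 0.5% DMSO. ALPP mRNA by TaqMan qRT-PCR, normalized to ACTB/GAPDH/POLR2A; bidirectional fit versus DMSO.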

[15] = read-out: Bcl-2 (BAD) gene, BAD (gene 572); assay: LTEA_HepaRG_BAD: Life Technologies and Expression Analysis (LTEA) Assay for Bcl-2 (BAD) gene using HepaRG (AID 2283469)
Summary of the method: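 Activity values reflect up- or down-regulation of BAD mRNA in human HepaRG hepatic cells treated 48 h in serum-free medium, with eight-point half-log dosing capped at 100 uM and 0.5% DMSO vehicle.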

[16] = read-out: Bcl-2 (BAX) gene, BAX (gene 581); assay: LTEA_HepaRG_BAX: Life Technologies and Expression Analysis (LTEA) Assay for Bcl-2 (BAX) gene using HepaRG (AID 2283470)
Summary of the method: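 qRT-PCR read-out of BAX mRNA, normalized to three housekeeping genes, after 48 h chemical exposure of human HepaRG cells in serum-free induction medium; eight-point half-log series, top 100 uM, 0.5% DMSO vehicle; bidirectional fit versus DMSO.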

[17] = read-out: growth arrest and DNA damage 45 (GADD45A), GADD45A (gene 1647); assay: LTEA_HepaRG_GADD45A: Life Technologies and Expression Analysis (LTEA) Assay for growth arrest and DNA damage 45 (GADD45A) using HepaRG (AID 2283458)
Summary of the method: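 HepaRG, 48 h exposure, 8 conc. (top 100 uM, half-log steps), 0.5% DMSO vehicle, duplicates. Read-out: qRT-PCR mRNA level, housekeeping-normalized (ACTB/GAPDH/POLR2A). Curves fit bidirectionally vs DMSO baseline.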

[18] = read-out: Forkhead box O3 (FOXO3), FOXO3 (gene 2309); assay: LTEA_HepaRG_FOXO3: Life Technologies and Expression Analysis (LTEA) Assay for Forkhead box O3 (FOXO3) using HepaRG (AID 2283459)
Summary of the method: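 Gene-expression endpoint: FOXO3 transcript level by qRT-PCR in HepaRG cultures treated 48 h with chemicals up to 100 uM (half-log, 0.5% DMSO vehicle).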

Measured: AC50

Sequence of Broad substrate specificity ATP-binding cassette transporter ABCG2 (Homo sapiens) (Q9UNQ0 whole entry, looked up): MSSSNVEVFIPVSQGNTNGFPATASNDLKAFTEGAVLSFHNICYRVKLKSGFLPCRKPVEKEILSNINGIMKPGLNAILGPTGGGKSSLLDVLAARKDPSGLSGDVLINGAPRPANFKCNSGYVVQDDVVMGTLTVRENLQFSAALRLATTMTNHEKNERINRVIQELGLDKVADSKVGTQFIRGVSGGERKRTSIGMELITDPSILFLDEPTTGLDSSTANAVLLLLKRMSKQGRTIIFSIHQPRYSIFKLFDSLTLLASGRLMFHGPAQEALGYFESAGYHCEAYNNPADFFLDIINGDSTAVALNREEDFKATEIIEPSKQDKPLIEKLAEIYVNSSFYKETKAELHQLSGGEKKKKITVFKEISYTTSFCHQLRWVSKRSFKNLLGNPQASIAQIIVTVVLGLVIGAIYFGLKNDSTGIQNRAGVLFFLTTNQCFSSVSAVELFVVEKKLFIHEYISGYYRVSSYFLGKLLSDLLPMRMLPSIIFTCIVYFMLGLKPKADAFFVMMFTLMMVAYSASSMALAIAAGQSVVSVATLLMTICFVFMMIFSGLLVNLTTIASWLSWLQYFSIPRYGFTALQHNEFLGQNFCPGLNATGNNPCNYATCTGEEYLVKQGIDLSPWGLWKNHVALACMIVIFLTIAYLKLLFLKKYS

CC(C)(C)C(=O)C(Oc1ccc(Cl)cc1)n1cncn1 (stereo not drawn)
active: [3] 37 µM | [6] 7.7 µM | [10] 16.8 µM | [12] 66.5 µM
inactive: [1] | [2] | [4] | [5] | [7] | [8] | [9] | [11] | [13] | [14] | [15] | [16]

CCOP(=O)(OCC)Oc1nc(Cl)c(Cl)cc1Cl
active: [1] 80.7 µM | [2] 79.3 µM | [3] 73.5 µM | [9] 79.2 µM | [10] 76.4 µM | [13] 74.9 µM
inactive: [4] | [5] | [6] | [7] | [11] | [12] | [14] | [15] | [16]

CCOc1nc(C(Cl)(Cl)Cl)ns1
active: [1] 1.18 µM | [2] 0.644 µM | [3] 1.44 µM | [4] 0.912 µM | [5] 1 µM | [17] 1.49 µM | [18] 0.967 µM | [6] 1.05 µM | [7] 1.23 µM | [9] 1.08 µM | [11] 1.29 µM | [12] 23.8 µM | [13] 1.11 µM | [14] 2.14 µM | [15] 1.3 µM | [16] 1.39 µM
inactive: [10]

Cc1cnc(C2=NC(C)(C(C)C)C(=O)N2)c(C(=O)O)c1 (stereo not drawn)
inactive: [1] | [2] | [4] | [5] | [17] | [6] | [7] | [9] | [10] | [11] | [12] | [13] | [14] | [15] | [16]
active: [3] 71.2 µM

O=P(O)(O)CCCl
inactive: [2] | [3] | [4] | [5] | [18] | [6] | [7] | [8] | [9] | [10] | [11] | [12] | [13] | [14] | [15] | [16]
active: [1] 0.261 µM

COC(=O)N(C(=O)N1CO[C@@]2(C(=O)OC)Cc3cc(Cl)ccc3C2=N1)c1ccc(OC(F)(F)F)cc1
active: [2] 40 µM | [3] 5.08 µM | [4] 29.8 µM | [7] 8.78 µM | [9] 40 µM | [13] 40 µM
inactive: [1] | [5] | [17] | [6] | [10] | [11] | [12] | [14] | [15] | [16]

Cc1c(COC(=O)[C@@H]2[C@H](/C=C(\Cl)C(F)(F)F)C2(C)C)cccc1-c1ccccc1
active: [3] 33.6 µM | [6] 28.3 µM | [11] 50 µM
inactive: [1] | [2] | [4] | [5] | [7] | [8] | [9] | [10] | [12] | [13] | [14] | [15] | [16]
